Source: PubChem BioAssay (National Center for Advancing Translational Sciences (NCATS))
Only some compounds are listed: those with a hit (about 12% of all), similar ones and a draw of the others.
G9a block = qHTS Assay for Inhibitors of Histone Lysine Methyltransferase G9a | G9a H3K9 monomethylation, AlphaScreen, 2 h | Potency, µM (highest dose often 102 µM), for inactives: at the highest dose activity, negative = inhibition, actives largely listed as inhibitors | 8.8% of 350,000 active | AID 504332, 2011; also: % is scaled to controls: 0 for no effect and ±100 for the full control effect; nearly all actives have a fitted effect of over 75% in size
Target sequence (Q96KQ7 913-1193 limits assumed): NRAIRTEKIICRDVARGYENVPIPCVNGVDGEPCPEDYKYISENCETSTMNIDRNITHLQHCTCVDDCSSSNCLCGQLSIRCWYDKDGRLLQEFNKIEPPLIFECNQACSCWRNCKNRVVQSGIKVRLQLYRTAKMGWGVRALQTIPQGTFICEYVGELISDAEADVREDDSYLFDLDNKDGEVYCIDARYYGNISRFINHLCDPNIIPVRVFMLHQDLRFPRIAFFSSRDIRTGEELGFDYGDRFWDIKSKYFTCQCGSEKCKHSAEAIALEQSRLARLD
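G9a (20 nM) preincubated 15 min RT with compounds, then 500 nM biotinylated H3K9 peptide and 20 uM SAM added; 2 h RT reaction. Monomethyl-H3K9 product detected by AlphaScreen with anti-H3K9me1 antibody, streptavidin donor and anti-rabbit IgG acceptor beads.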
L3MBTL1 inh = qHTS Assay for the Inhibitors of L3MBTL1; AID 485360, 2010; Potency, µM (doses to about 57.1 µM), for inactives: at the top dose activity, negative = inhibition, hits mostly inhibitors; 0.66% of 230,000 active; AlphaScreen L3MBTL1–H3K9me1 peptide binding; Lethal(3)malignant brain tumor-like protein 1 (Homo sapiens), Q9Y468; also: % is scaled to controls: 0 for no effect and ±100 for the full control effect; nearly all actives have a fitted effect of over 60% in size
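Displacement of a biotinylated histone H3(1-15) peptide monomethylated at Lys9 (75 nM) from L3MBTL1 (50 nM) was measured by AlphaScreen after a 30 min room-temperature compound incubation; cefsulodin titration served as intraplate control.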
Sfp PPTase inh = qHTS Assay for Inhibitors of Bacillus subtilis Sfp phosphopantetheinyl transferase (PPTase); 4'-phosphopantetheinyl transferase ffp (Bacillus subtilis), Q9F4F7; Biochemical Sfp PPTase activity, qHTS; Potency, µM, for inactives: largest response in the series, negative = inhibition, most hits filed as inhibitors; 3.5% of 310,000 active; AID 1490, 2009;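 also: the enzyme is Sfp with the accession as filed and its product quenches rhodamine fluorescence; 0% = enzyme reaction without inhibitor and -100% = no enzyme wells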
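With Hepes-Na pH 7.6 buffer containing 10 mM MgCl2, Sfp (15 nM) modified BHQ-2-YbbR (12.5 uM) using rhodamine-CoA (5 uM). Two reads 30 minutes apart at 525/598 nm yielded each well's rate.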
BAZ2B inh = qHTS Assay for Inhibitors of BAZ2B. Potency, µM (doses to about 114 µM), for inactives: at the highest dose activity change, negative = inhibition, actives largely listed as inhibitors. Bromodomain adjacent to zinc finger domain protein 2B (Homo sapiens), Q9UIF8. AlphaScreen BAZ2B-H3K14Ac peptide displacement. AID 504333, 2011. 4.4% of 360,000 active; also: % is scaled to controls: 0 for no effect and ±100 for the full control effect; nearly all actives have a fitted effect of over 60% in size
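AlphaScreen luminescence quantifies BAZ2B engagement of H3K14Ac peptide; the protein and biotinylated peptide are both at 50 nM final, buffer PBS pH 7.4 with 0.01% Tween-20, all steps at room temperature.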
HP1b chromo inh = HTS for Inhibitors of HP1-beta Chromodomain Interactions with Methylated Histone Tails; Chromobox protein homolog 1 (Homo sapiens), P83916; AlphaScreen HP1-beta / biotin-H3K9me3 peptide binding; Potency, µM (doses to about 114 µM), for the others: at the highest dose activity change, negative = inhibition, most hits filed as inhibitors; 0.56% of 390,000 active; also: nearly all actives have a fitted effect of over 70% in size
Target sequence (P83916 whole entry, looked up): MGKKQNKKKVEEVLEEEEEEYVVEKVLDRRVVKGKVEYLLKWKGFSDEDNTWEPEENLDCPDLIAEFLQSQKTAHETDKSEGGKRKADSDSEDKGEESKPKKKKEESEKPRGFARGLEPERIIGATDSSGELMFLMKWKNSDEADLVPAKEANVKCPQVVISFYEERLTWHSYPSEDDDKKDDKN
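HP1-beta protein (50 nM final) preincubated 30 min at room temperature with biotinylated H3(1-18)K9me3 peptide (50 nM) in PBS pH 7.4, 0.01% Tween-20, then compound added for 30 min. AlphaScreen streptavidin donor/nickel chelate acceptor beads (10 ug/mL final), 30 min dark, luminescence read.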
JMJD2A Tudor inh = qHTS Assay for Inhibitors of JMJD2A-Tudor Domain. Lysine-specific demethylase 4A (Homo sapiens), O75164. AlphaScreen JMJD2A-Tudor / H3K4me3 peptide binding. Potency, µM (series often up to 114 µM), without a hit: at the highest dose activity change, negative = inhibition, actives largely listed as inhibitors. 4.4% of 390,000 active; also: % is scaled to controls: 0 for no effect and ±100 for the full control effect; nearly all actives have a fitted effect of over 50% in size
Numbers without * were called inactive; u = inconclusive; x = no result given; [ ] = another dose, or the depositor's remark. Calls follow the shape of the dose curve; as a rule, active = well fitted curve in the direction sought with a large enough effect; inconclusive = small, poorly fitted or top-dose-only effect, or another doubt; inactive = no such curve, though single readings can be large; an effect the other way counts as inactive or inconclusive. Potency is read from the fitted curve at half-maximal effect.

SMILES | G9a block | L3MBTL1 inh | Sfp PPTase inh | BAZ2B inh | HP1b chromo inh | JMJD2A Tudor inh
O=C(N/N=C1/C[C@@H](O)[C@@H](O)[C@@H]2[C@@H]3C(=O)N(c4cccc(Oc5ccccc5)c4)C(=O)[C@H]3CC[C@@H]12)OCc1ccccc1 | x | x | 5.5% | x | x | x
O=C(O)c1cccc(C(=O)O)c1Br | 8.9% | -0.7% | 12.2% | u | 4.0% | 89.1µM*
C=CCNc1nc(=S)[nH]c2cc(OC)c(OC)cc12 | 25.1µM* | 1.3% | -10.6% | -23.1% | 15.5% | u
N#Cc1c(Cl)nc(N/N=C/c2ccccc2)c(Cl)c1Cl | -24.4%[59 µM] | -15.0% | u | -35.1% | 18.8% | -5.1%
C#CCOCCOCCOCCNc1nc(N2CCN(C(=O)[C@H]([C@@H](C)CC)n3cc(CCC(=O)O)nn3)CC2)nc(N2CCN(C(=O)[C@H](CCCCN)n3cc(CCC(=O)O)nn3)CC2)n1 | x | x | x | x | 14.8% | -21.0%
Cc1ccc([C@@H]2[C@@H]3C(=O)N(C)C(=O)[C@@H]3[C@]3(C)C(=O)N(Cc4ccccc4)CC(=O)N23)o1 | x | 40.4% | -11.1% | 18.0% | 63.8% | -7.1%
CCc1ccc[n+](-c2[nH]c(=O)sc2/C=N/NC([S-])=Nc2ccccc2)c1 | 22.4µM* | -24.3% | -20.9% | u | -38.4% | u
CN=c1scc(-c2ccccc2F)n1/N=C(\C)c1cccnc1 | 15.8µM* | u | 7.0% | 35.5µM* | u | 15.8µM*
O=C(NCc1cccs1)C1CCN(C(=O)N2CCOc3ccccc32)CC1 | -19.4%[59 µM] | x | x | -6.0% | 31.5% | -3.6%
S=C(NCc1ccccn1)Nc1cccc(Cl)c1 | 16.6%[0.501 µM] | 0.1% | 5.8% | -2.6% | 11.8% | u
COc1ccc(-c2csc(-c3nc(-c4ccc(Br)s4)cs3)n2)cc1F | -44.5%[59 µM] | x | x | 5.0% | 36.0% | 1.4%
O=C(NCc1ccccc1)c1ccccc1C(=O)c1ncc[nH]1 | 12.6µM* | 0.4% | u | u | 28.7% | -2.0%
Cc1ccc(C)c(NCC(O)c2ccccc2)c1 (stereo not drawn) | 70.8µM* | -7.1% | 25.0% | -33.3% | 3.3% | -15.9%
COc1ccccc1/C=C1/C(=O)N(c2ccccc2)N=C1C | u | x | -4.4% | u | -19.2%[57 µM] | u
Cc1ccc(-c2cc(C(=O)Oc3ccc(C#N)cc3)no2)cc1 | -2.3%[59 µM] | x | x | -18.0% | 35.4% | -7.9%
O=C(N/N=C/C=C\c1ccco1)c1cccs1 | u | 6.31µM* | 22.4µM* | 44.7µM* | 7.1% | -23.1%
Cc1cc(Br)ccc1NC(=O)COc1cc(=O)n(C)c2ccccc12 | -45.1%[59 µM] | x | x | -8.8% | 26.0% | -10.8%
O=C(Cn1c(=O)c2sccc2n(CC(=O)Nc2ccc(Cl)cc2Cl)c1=O)NCCc1ccccc1 | 26.7%[59 µM] | x | x | 0.2% | 22.7% | -12.3%
CC1CCC(C(=O)c2c(O)c3ccccc3oc2=O)CC1 (stereo not drawn) | 50.1µM* | x | 13.0% | 9.3% | 14.6% | -19.2%
CSc1cccc(NC(=S)N2CCC(N(C)C3CCCCC3C)CC2)c1 (stereo not drawn) | 50.1µM* | x | 10.1% | u | 5.4% | -21.5%
O=S(=O)(Nc1nc2ccccc2nc1Nc1ccc2c(c1)OCO2)c1ccccc1 | 39.8µM* | -6.7% | 14.2% | -3.8% | 3.3% | -11.4%
Oc1ccc(/C=N/n2c(-c3ccccc3)n[nH]c2=S)cc1 | -1.0%[0.501 µM] | 1.1%[2.29 µM] | -1.6% | -3.1% | 42.1% | 20µM*
COc1ccc(Cl)cc1NC(=O)c1cc(S(=O)(=O)N2CCc3ccccc32)cn1C | u | x | x | u | 0.6% | u
O=C(c1ccco1)[C@@H]1[C@@H]2C(=O)N(c3ccccc3)C(=O)[C@@H]2C2c3ccccc3C=CN21 (stereo partly drawn) | 16.1%[2.33 µM] | -21.2% | u | 79.4µM* | -34.7% | 50.1µM*
COc1ccc(NC(=O)CN2CCN(CC(=O)Nc3ccccc3OC)CC2)c(OC)c1 | u | x | 9.6% | 0.3% | 36.8% | -6.4%
SMILES | G9a block | L3MBTL1 inh | Sfp PPTase inh | BAZ2B inh | HP1b chromo inh | JMJD2A Tudor inh
CCOc1ccc(CNC(=O)c2cccn2-c2nnc(N3CCCCC3)s2)cc1OC | -1.8%[59 µM] | x | x | u | 26.6% | -26.0%
N#CC1=C(N)N=C(SCc2cccc3ccccc23)C(C(N)=O)C12CCCCC2 (stereo not drawn) | 44.7µM* | x | 0.3% | u | -33.7% | 56.2µM*
CC(=O)Nc1ccc(NC(=O)C(C)OC(=O)C(C)SCC(=O)Nc2ccc(C)cc2)cc1 (stereo not drawn) | -29.0% | 2.7% | x | -3.9% | 32.6% | -2.1%
CCOC(=O)c1c(S(=O)(=O)N2CCC(C(=O)N3CCN(c4cc(C)ccc4C)CC3)CC2)c(C)n(C)c1C | -37.3%[59 µM] | x | x | u | -29.1% | u
Cc1ccc(N2C(=O)[C@@H]3[C@H](C2=O)C2c4ccccc4C=CN2[C@@H]3C(=O)c2ccco2)cc1 (stereo partly drawn) | 3.16µM* | -7.8% | -23.3% | u | u | u
Cc1noc(NS(=O)(=O)c2ccc(NC(=O)c3ccc(Br)cc3)cc2)c1C | -8.8%[59 µM] | x | x | -6.0% | 5.2% | -23.9%
CC(CN1CC(=O)NC(=O)C1)N1CC(=O)NC(=O)C1 (stereo not drawn) | 2.82µM* | x | -13.4% | x | x | x
CS(=O)(=O)N1CCN(C2C3CC4CC(C3)CC2C4)CC1 (stereo not drawn) | x | 0.0% | 12.9% | -5.8% | u | 10µM*
Cn1nc(C(=O)Nc2cccc(S(=O)(=O)N3CCCCC3)c2)c2ccccc2c1=O | 39.8µM* | -12.2% | x | -23.3% | 10.8% | -17.0%
COc1ccc(CSc2nnnn2Cc2ccccc2)cc1OC | 1.3%[12.7 µM] | x | -0.4% | -1.8% | -0.1% | -14.2%
NS(=O)(=O)c1ccc(NC(=O)CSc2ccccn2)cc1 | -47.9%[59 µM] | -0.9% | 79.4µM* | 2.3% | 32.2% | -0.7%
Cc1ccc(NC(=O)CC(O)(C(F)(F)F)C(F)(F)F)cc1 | 13.1% | x | 14.8% | 8.6% | 44.0% | 45.2%
CCc1nc2ccc(C(=O)NCCc3ccc(OC)c(OC)c3)cc2nc1CC | -5.5% | x | 1.5% | -14.8%[57.1 µM] | -7.0% | -17.1%
COc1ccc(S(=O)(=O)NNC(=O)c2csc(-n3nc(C)cc3C(F)(F)F)n2)cc1OC | 35.5µM* | x | 13.8% | u | 12.0% | -8.2%
CO/N=C(\C)CCN1CCc2nc(-c3ccccc3)c(-c3ccccc3)cc2C1 | x | x | 2.5% | x | x | x
CCc1ccccc1NC(=O)CN1C(=O)CCn2nc(-c3cccn3C)cc21 | -28.2%[59 µM] | x | x | -36.4% | 4.2%[57 µM] | -35.5%
CCOc1ccc2c(c1)-c1c(ssc1=S)C(C)(C)N2 | 10µM* | x | -27.9% | 10µM* | u | 25.1µM*
